Results taken from PubChem BioAssay (Tox21).
Values without a mark were called inactive. Results filed as inconclusive are left out. Where a call stands in place of a potency, no number is given. Active and inactive are the calls of the source. Unless noted, calls come from the whole dose curve; as a rule, active = well fitted curve in the direction sought with a large enough effect in the repeat runs; inconclusive = weak or mixed curves; inactive = no such curve, though single readings can be large; an effect the other way counts as inactive or inconclusive.

Legend:
[1] = qHTS assay to identify small molecule antagonists of the estrogen related receptor (ERR) signaling pathway from Tox21 library - cell viability counter screen (AID 1224834); note: nearly all actives have a fitted effect of over 30% in size
Method in brief: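 ERR reporter cells, 2,000 per well, rested 6 h, then exposed to compound in DMSO for 17.5 hours at 37 C. Viability read as fluorescence after 30 min with CellTiter-Fluor.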

[2] = molecular target: Luciferin 4-monooxygenase (Photinus pyralis) (UniProt P08659); test: qHTS assay to identify small molecule inhibitors of firefly luciferase (AID 1224835); note: nearly all actives have a fitted effect of over 25% in size; note: potency is the fitted concentration of half-maximal effect
Method in brief: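 Inhibition of purified Photinus luciferase is measured by luminescence. Substrate levels (D-luciferin, ATP) sit at their KM values. Each compound is tested in a concentration series.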

[3] = qHTS assay to identify small molecule agonists of the constitutive androstane receptor (CAR) signaling pathway - cell viability counter screen (AID 1224836); note: nearly all actives have a fitted effect of over 45% in size
Method in brief: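 Counter screen multiplexed with the CAR reporter readout: HepG2 cells co-transfected with hCAR and the CYP2B6-2.2kb construct receive a 15-concentration compound series and 0.75 uM PK11195 (final), then CellTiter-Fluor fluorescence is read after 23 h.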

[4] = qHTS assay to identify small molecule antagonists of the constitutive androstane receptor (CAR) signaling pathway - cell viability counter screen (AID 1224837); note: nearly all actives have a fitted effect of over 45% in size
Method in brief: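 HepG2 cells stably carrying hCAR and CYP2B6-2.2kb reporter, stimulated with 50 nM CITCO and compounds at 15 concentrations for 23 h at 37 C. Viability measured by CellTiter-Fluor fluorescence.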

[5] = molecular target: Nuclear receptor subfamily 1 group I member 3 (Homo sapiens) (UniProt Q14994); test: qHTS assay to identify small molecule agonists of the constitutive androstane receptor (CAR) signaling pathway (AID 1224839); note: nearly all actives have a fitted effect of over 15% in size; note: potency is the fitted concentration of half-maximal effect
Method in brief: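 A 15-concentration quantitative screen uses HepG2 cells co-transfected stably with human CAR and CYP2B6-2.2kb reporter. Treatment lasts 24 h with 0.75 uM PK11195 final present; ONE-Glo luminescence is the signal.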

[6] = qHTS assay to identify small molecule antagonists of the estrogen related receptor signaling pathway with the pleiotropic PPARgamma coactivator (PGC) from Tox21 10K library - cell viability counter screen (AID 1224840; active = well fitted cell-killing curve with a large enough effect in the repeat runs, not every such curve was filed as active; note: nearly all actives have a fitted effect of over 40% in size)
Method in brief: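 PGC/ERR cells (2,000/well) plated 6 h, then compound-treated for 17.5 h at 37 C. Viability measured by CellTiter-Fluor fluorescence after 30 min at 37 C, multiplexed with the pathway assay.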

[7] = molecular target: Thyrotropin receptor (Homo sapiens) (UniProt P16473); test: qHTS assay to identify small molecule agonists of the thyroid stimulating hormone receptor (TSHR) signaling pathway (AID 1224843; calls by dose curve; note: nearly all actives have a fitted effect of over 45% in size)
Method in brief: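 Screening of the Tox21 10K collection used HEK293 cells engineered with TSHR at 800 cells per well. After a 30-min room-temperature compound exposure, HTRF cAMP reagents were added and fluorescence recorded 1 h later.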

[8] = qHTS assay to identify small molecule agonists of the hypoxia (HIF-1) signaling pathway - cell viability counter screen (AID 1224844; calls by dose curve; note: nearly all actives have a fitted effect of over 50% in size)
Method in brief: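 HRE-bla ME-180 cells, 2,000/well in 0.5% dialyzed FBS medium, treated 17 h at 37C with compounds. Viability read in the same wells as the bla reporter, by CellTiter-Glo luminescence after 30 min at room temperature.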

[9] = qHTS assay to identify small molecule agonists of H2AX (AID 1224845; active = well fitted activation curve with a large enough effect in the signal ratio in the repeat runs, not every such curve was filed as active; the % refers to the signal ratio)
Method in brief: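 Phospho-H2AX Ser139 measured by HTRF (ex 320 nm; em 665 and 620 nm) after 24 hr antibody incubation. Compounds, 15 concentrations, 0.76% DMSO, were applied to CHO-K1 cells for 3hr at 37C before lysis.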

[10] = qHTS assay to identify small molecule agonists of the hypoxia (HIF-1) signaling pathway (AID 1224846; active = well fitted activation curve with a large enough effect in the signal ratio in the repeat runs, not every such curve was filed as active; the % refers to the signal ratio)
Method in brief: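 HRE-bla ME-180 beta-lactamase reporter cells in medium with 0.5% dialyzed FBS, pre-incubated 5 h then exposed to compounds 17 h at 37C, 5% CO2; reporter induction read with CCF4-AM FRET substrate.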

[11] = qHTS assay to identify small molecule agonists of H2AX - cell viability counter screen (AID 1224847; calls by dose curve; note: top concentration of the series differs between compounds; nearly all actives have a fitted effect of over 30% in size)
Method in brief: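 We seed wild-type CHO-K1 cells overnight, treat them for 3 hr at 37C with compounds in 15-concentration series, and quantify remaining viability by CellTiter-Glo luminescence.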

[12] = qHTS RealTime-Glo MT Cell Viability Assay in HepG2 cells - 24 hour (AID 1224867); note: nearly all actives have a fitted effect of over 50% in size
Method in brief: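 Real-time, nonlytic viability: 600 HepG2 cells/well mixed with NanoLuc enzyme plus prosubstrate; 5 h settle, compound (DMSO) added by pintool; luminescence monitored over 40 h at 37 C.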

[13] = qHTS RealTime-Glo MT Cell Viability Assay in HEK293 cells - 32 hour (AID 1224868); note: top concentration of the series differs between compounds; nearly all actives have a fitted effect of over 50% in size
Method in brief: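 Cells + reagent dispensed (600 cells/well, HEK293) → 5 h at 37 C/5% CO2 → 23 nL compound in DMSO pinned → 40 h at 37 C → luminescence read at 0, 8, 16, 24, 32, 40 h.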

[14] = A CellTox Green Cytotoxicity Assay to monitor cytotoxicity in HEK293 cells - 0 hour (AID 1224869); note: nearly all actives have a fitted effect of over 50% in size
Method in brief: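 HEK293 cells, 600/well, were preincubated 5 hours and then exposed to compounds at 37 C for up to 40 hours. A cell-impermeant cyanine dye staining dead-cell DNA was read by fluorescence at 0, 8, 16, 24, 32 and 40 h time points.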

[15] = qHTS RealTime-Glo MT Cell Viability Assay in HepG2 cells - 40 hour (AID 1224870); note: nearly all actives have a fitted effect of over 50% in size
Method in brief: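 Real-time viability: cells seeded at 600 per well together with NanoLuc and cell-permeant prosubstrate, compounds added after 5 h incubation. Luminescence tracked at 0, 8, 16, 24, 32 and 40 h of exposure.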

[16] = qHTS assay to identify small molecule antagonists of the estrogen related receptor signaling pathway with the pleiotropic PPARgamma coactivator (PGC) from Tox21 10K library (AID 1224841; call rule not given here)
Method in brief: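 PGC/ERR cell line, 2,000 cells/well, pre-incubated 6 hours at 37 C, then exposed to compounds for 18 hours at 37 C; luciferase read with One-Glo luminescence after 30 min at room temperature.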

[17] = qHTS assay to identify small molecule agonists of the estrogen related receptor signaling pathway with the pleiotropic PPARgamma coactivator (PGC) from Tox21 10K library (AID 1224842); note: nearly all actives have a fitted effect of over 15% in size
Method in brief: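 Luminescence from One-Glo (30 min, room temperature) measured after PGC/ERR cells had 18 h at 37 C with pinned compound (23 nL in DMSO). Cells had been seeded at 2,000 per well and pre-incubated 6 h.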

[18] = qHTS assay to identify small molecule antagonists of the estrogen related receptor (ERR) signaling pathway from Tox21 library (AID 1224848); note: nearly all actives have a fitted effect of over 50% in size
Method in brief: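 Antagonist-mode screen of the Tox21 10K library in an NTP-provided ERR reporter cell line; 18 h compound exposure at 37 C, luminescence measured with ONE-Glo.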

[19] = qHTS assay to identify small molecule agonists of the estrogen related receptor (ERR) signaling pathway from Tox21 library (AID 1224849; calls by dose curve; note: nearly all actives have a fitted effect of over 15% in size); conditions: ERR reporter cell line, ONE-Glo luciferase, 18 h; at 92.4 µM (top of the series) unless noted
Method in brief: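 ERR reporter cells (NTP line) pre-incubated 6 hours at 37 C, then exposed to compounds for 18 hours at 37 C. ONE-Glo luciferase luminescence was read after 30 minutes at room temperature.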

Chain of Thyrotropin receptor (Homo sapiens) (P16473 whole entry, looked up): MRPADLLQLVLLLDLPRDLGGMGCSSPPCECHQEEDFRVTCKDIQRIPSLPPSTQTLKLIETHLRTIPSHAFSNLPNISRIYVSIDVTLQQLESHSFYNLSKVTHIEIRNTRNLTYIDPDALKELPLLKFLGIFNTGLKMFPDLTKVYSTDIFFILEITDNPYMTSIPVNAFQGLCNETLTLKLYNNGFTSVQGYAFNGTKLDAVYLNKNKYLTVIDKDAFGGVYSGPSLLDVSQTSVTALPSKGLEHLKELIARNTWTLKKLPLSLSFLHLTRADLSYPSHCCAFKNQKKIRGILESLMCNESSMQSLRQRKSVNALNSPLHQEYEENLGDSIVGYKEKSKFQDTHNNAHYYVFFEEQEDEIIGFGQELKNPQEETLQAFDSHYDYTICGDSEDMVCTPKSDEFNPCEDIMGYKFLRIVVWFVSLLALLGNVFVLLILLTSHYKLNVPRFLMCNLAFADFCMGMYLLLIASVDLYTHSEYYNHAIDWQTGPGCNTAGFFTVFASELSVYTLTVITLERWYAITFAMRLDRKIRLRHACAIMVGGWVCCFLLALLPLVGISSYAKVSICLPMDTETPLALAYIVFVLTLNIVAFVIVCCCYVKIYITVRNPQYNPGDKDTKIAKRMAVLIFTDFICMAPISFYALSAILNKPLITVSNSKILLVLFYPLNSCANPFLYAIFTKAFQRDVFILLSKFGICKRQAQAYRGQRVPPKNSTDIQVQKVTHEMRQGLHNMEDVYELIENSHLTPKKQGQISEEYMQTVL
Chain of Nuclear receptor subfamily 1 group I member 3 (Homo sapiens) (Q14994 whole entry, looked up): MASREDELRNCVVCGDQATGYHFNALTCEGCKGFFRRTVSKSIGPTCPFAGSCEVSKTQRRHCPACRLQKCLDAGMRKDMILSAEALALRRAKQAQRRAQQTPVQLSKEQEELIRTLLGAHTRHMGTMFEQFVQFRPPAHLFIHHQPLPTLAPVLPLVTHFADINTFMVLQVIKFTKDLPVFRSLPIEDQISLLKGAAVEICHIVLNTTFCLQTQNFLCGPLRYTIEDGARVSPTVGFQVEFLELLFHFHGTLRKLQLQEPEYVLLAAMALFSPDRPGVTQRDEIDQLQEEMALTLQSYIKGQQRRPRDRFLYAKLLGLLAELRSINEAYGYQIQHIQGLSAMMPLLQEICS
Chain of Luciferin 4-monooxygenase (Photinus pyralis) (P08659 whole entry, looked up): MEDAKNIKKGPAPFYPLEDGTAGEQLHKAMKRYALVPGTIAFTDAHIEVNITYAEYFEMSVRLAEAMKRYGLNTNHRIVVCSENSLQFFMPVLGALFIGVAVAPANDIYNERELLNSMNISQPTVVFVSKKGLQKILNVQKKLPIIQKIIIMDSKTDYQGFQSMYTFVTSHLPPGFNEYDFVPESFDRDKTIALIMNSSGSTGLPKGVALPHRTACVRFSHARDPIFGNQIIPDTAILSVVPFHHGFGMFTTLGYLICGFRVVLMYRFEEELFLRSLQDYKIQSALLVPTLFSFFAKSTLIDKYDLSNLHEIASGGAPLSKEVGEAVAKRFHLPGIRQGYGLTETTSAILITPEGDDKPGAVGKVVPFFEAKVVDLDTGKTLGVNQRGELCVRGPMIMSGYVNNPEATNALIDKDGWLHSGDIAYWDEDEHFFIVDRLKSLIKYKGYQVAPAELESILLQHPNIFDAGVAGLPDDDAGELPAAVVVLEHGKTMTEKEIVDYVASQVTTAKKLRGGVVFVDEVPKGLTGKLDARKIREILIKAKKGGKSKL

SMILES	Potency [1]	Potency [2]	Potency [3]	Potency [4]	Potency [5]	Potency [6]	Potency [7]	Potency [8]	outcome [9]	outcome [10]	Potency [11]	Potency [12]	Potency [13]	outcome [14]	Potency [15]	Potency [16]	Potency [17]	Potency [18]	activity change, positive = activation [19]
COC(=O)c1ccc(CBr)cc1	inactive	inactive	inactive	inactive	31 µM (active)	inactive	inactive	inactive	inactive	inactive	inactive	inactive	inactive	inactive	inactive				
O=c1[nH]c2ccccc2n1C1CCNCC1	inactive	inactive	inactive	inactive	inactive	inactive	inactive	inactive	inactive	inactive	inactive	inactive	inactive	inactive	inactive				
c1ccc2c(c1)CCNC2	inactive	inactive	inactive	inactive	inactive	inactive	inactive	inactive	inactive	inactive	inactive	inactive		inactive	inactive	inactive	inactive	inactive	-19.6%
[O-][Br+2]([O-])O	inactive	inactive	inactive	inactive	inactive	inactive	inactive	inactive	inactive	inactive	inactive	inactive	inactive	inactive	inactive				
OP(O)c1ccccc1	inactive	inactive	inactive	inactive	inactive	inactive	inactive	inactive		inactive	inactive	inactive	inactive	inactive	inactive	inactive	inactive	inactive	1.75%
CC(C)(C1CCC(O)CC1)C1CCC(O)CC1 (stereo not given)	inactive	inactive	inactive	inactive	19.3 µM (active)	inactive		inactive	inactive	inactive	inactive	inactive	inactive	inactive	inactive				
CCC(=O)c1ccc(Cl)cc1	inactive	inactive	inactive	inactive	inactive	inactive	inactive	inactive		inactive	inactive	inactive		inactive	inactive	inactive	inactive	inactive	6.34%
CC#Cc1cc(C)nc(Nc2ccccc2)n1	inactive	39.9 µM (active)	inactive	inactive	30.6 µM (active)	inactive	inactive	inactive	inactive	inactive	inactive	inactive		inactive	inactive				
CCOC1Oc2ccc(OS(C)(=O)=O)cc2C1(C)C (stereo not given)	inactive	inactive	inactive	inactive	30.4 µM (active)	inactive	inactive	inactive		inactive	inactive	inactive		inactive	inactive				
COc1ccc(C=O)cc1O	inactive	inactive	inactive	inactive	inactive	inactive	inactive	inactive	inactive	inactive	inactive	inactive	inactive	inactive	inactive		inactive	inactive	2.88%
CC[C@H](N)c1ccccc1	inactive	inactive	inactive	inactive	inactive		inactive	inactive	inactive	inactive	inactive	inactive	inactive	inactive	inactive				
Oc1ccc(Cc2ccc(O)cc2)cc1	inactive	40.2 µM (active)	inactive	inactive	54.9 µM (active)		inactive	inactive	inactive	inactive	inactive	inactive		inactive	inactive	inactive	inactive	inactive	5.91%
O=C1CC(=O)NC(=O)N1	inactive	inactive	inactive	inactive	inactive	inactive	inactive	inactive	inactive	inactive	inactive	inactive	inactive	inactive	inactive				
COC(=O)c1ccccc1CS(=O)(=O)NC(=O)Nc1nc(OC)cc(OC)n1	inactive	inactive	inactive	inactive	inactive		inactive	inactive	inactive	inactive	inactive	inactive	inactive	inactive	inactive	inactive	inactive	inactive	-0.138%
CN(CCO)CCO	inactive	inactive	inactive	inactive	inactive		inactive	inactive	inactive	inactive	inactive	inactive	inactive	inactive	inactive				
